The structures appear in SMILES notation. Hit rate of the full screen: of about 69,000 compounds, about 8,600 (12%) showed an effect of 50% or more. This is one part of a sample in which strong results are shown more often than they occur.

In this assay the test system is Plasmodium berghei. Put plainly: Screen against P. berghei liver stage (PbLuc), transformed with Luciferase, at 10uM. It counts as functional, HepG2. The conditions noted are these: tested at 10 uM.
`CCn1ccnc1CN1CCCN(C(=O)c2cnn(C)c2)CC1`: the INHIBITION is on record as -21.21%.

Take `CCCN1CCc2c(C(=O)N(C)Cc3ccccn3)nn(C)c2C1`: the INHIBITION is 55.6%.

Consider `CSCC(CCO)NC(=O)Nc1cc(C)ccc1C` (configuration not stated), for which the INHIBITION is reported as 40.9%.

Regarding `Nc1ccnn1C1CCN(Cc2ccccc2)C1` (configuration not stated), the INHIBITION turned out to be 43.1%.

On to `CCc1ccc(C(=O)N2CC[C@](C)(O)C(C)(C)C2)[nH]1`, for which the INHIBITION is on record as -10.6%.

As to `CNC(=O)c1ccc(CN(C)c2ccc(C(F)(F)F)cn2)cc1`, the INHIBITION worked out at 58.3%.

Take `OCc1csc(N2CCCC(CO)(Cc3cccc(Cl)c3)C2)n1` (configuration not stated): the INHIBITION was -14.9%.

`Cc1ccc(CNC(=O)NCCCO)cc1`: the INHIBITION is recorded as 0.914%.

In the case of `CC(C)c1nnc2ccc(N3CCCC(C(=O)Nc4nccs4)C3)nn12` (configuration not stated), the INHIBITION turned out to be 29%.

As to `CC(C)N(C)Cc1cn2c(n1)CN(C(=O)c1ccc[nH]1)CC2`, the INHIBITION was found to be 63.7%.

`Cc1ccnc(OC[C@@]23CCO[C@@H]2CCN(C2CCC2)C3)n1`: the INHIBITION is reported as -16.9%.

As for `COCCCC1(C(=O)O)CCCN(C(=O)c2ccc(Cl)cc2F)C1` (configuration not stated), the INHIBITION is on record as 39.3%.

On to `CC(C)(C)n1ncc2c1CCCC2NCc1cccc2c1OCO2` (configuration not stated), for which the INHIBITION stood at 20.2%.

On to `c1ccc(N2CCOCC3(CCCN(c4nccs4)C3)C2)nc1` (configuration not stated), for which the INHIBITION was found to be 19.8%.

In the case of `Cc1nn(C)c(C)c1-c1ccc(=O)n(C(C)C(=O)NC(C)(C)C)n1` (configuration not stated), the INHIBITION is 4.02%.

Turning to `CNc1cc(N2CCCC2CNCc2cccc(C(N)=O)c2)ncn1` (configuration not stated), the INHIBITION is 39.5%.

`O=C(O)c1cc(C=Cc2ccc3ccccc3c2)ncn1`: the INHIBITION was determined as -57%.

For `O=C(c1cccs1)N1CCC2(CC1)CCN(S(=O)(=O)C1CC1)CC2`, the INHIBITION amounted to 45.7%.

Take `CCOC1COC2(CCN(S(=O)(=O)c3cccc(F)c3)CC2)C1` (configuration not stated): the INHIBITION turned out to be 29.6%.

`CCC(c1nc(C(C)C)nn1-c1ccncc1C)n1cccn1` (configuration not stated): the INHIBITION came out at 57.2%.

As to `CC(C)(O)C1CCN(C(=O)Nc2nc(-c3ccccc3)ns2)CC1`, the INHIBITION worked out at 58.9%.

Turning to `Cc1ccc(CN2CCOC3(CCN(C(=O)N4CCCC4)CC3)C2)cc1`, the INHIBITION is listed as 15.7%.

As to `CCCc1cc(CNC2CCN(c3cc(C)nc(N)n3)CC2)on1`, the INHIBITION is recorded as 71.1%.

In the case of `CC1(C(=O)NCCc2ccc(F)cc2)CCOCC1`, the INHIBITION was determined as 54%.

Take `COCCN(C(=O)c1cnccn1)c1nc2c(s1)CCc1c-2cnn1C`: the INHIBITION was 11.1%.

In the case of `O=C(CCc1ccccc1)N1CCn2cc(CN3CCCC3)nc2C1`, the INHIBITION was determined as 41.4%.

Take `CCC(CO)N(Cc1cccc(-n2cccn2)c1)Cc1cccs1` (configuration not stated): the INHIBITION is listed as 53.2%.

Take `c1cc(OCc2ccc3c(c2)OCO3)ccc1CNC1CC1`: the INHIBITION stood at 73.4%.

On to `Cc1ccc(N2CCO[C@H]3CN(C(=O)c4cccc(C)n4)C[C@H]32)nn1`, for which the INHIBITION stood at 53%.

With `CCC(=O)N1CCN(CCn2cccn2)c2ncccc2C1`, the INHIBITION is recorded as 43%.

With `OC1(c2ccccc2F)CCN(Cc2ccccc2N2CCCC2)CC1`, the INHIBITION was 46.2%.

`Cc1noc([C@H]2C[C@H]3OCC[C@H]3N(C3CCC3)C2)n1`: the INHIBITION is given as 92%.

On to `Cc1ccc(N2CCO[C@H]3CN(Cc4cccnc4)C[C@H]32)nn1`, for which the INHIBITION is on record as -12%.

As to `O=C(c1ccc(F)cc1)N1CC[C@H]2[C@H]1CCN2CC1CCOCC1`, the INHIBITION was found to be 64.9%.

For the compound `Cc1nc(N(C)C)nc(NCCc2cnccn2)c1C`, the INHIBITION was 27.4%.

On to `COc1cccc(CC(=O)N2CC[C@@H]3NC(=O)CC[C@@H]32)c1`, for which the INHIBITION came to -0.554%.

`Cc1cccnc1NCCNC(=O)c1cnc(-c2cccs2)nc1O`: the INHIBITION is recorded as 14.9%.

Turning to `CN(C)c1ccc(C(=O)Nc2ccn(CC(N)=O)n2)cn1`, the INHIBITION is -15%.

Consider `CC(C)NCc1cccnc1N1CCN(c2ccccn2)CC1`, for which the INHIBITION is 37.7%.

With `CN(Cc1ccc2c(c1)OCO2)C(=O)c1ccc(=O)n(C)c1`, the INHIBITION was found to be 42.7%.

As to `CC(C)[C@@H]1CN(Cc2ccccn2)C[C@H]1NS(=O)(=O)N(C)C`, the INHIBITION is reported as 9.72%.

For `Cc1cc(N2CCCC(c3nccnc3N(C)C)C2)ncn1` (configuration not stated), the INHIBITION is recorded as 5.25%.

Turning to `CS(=O)(=O)N1Cc2nccn2CC(CNC(=O)c2cccnc2)C1` (configuration not stated), the INHIBITION is given as 2.79%.

With `COc1cc(C)c2c(c1C)C[C@@H](C(C)C(=O)O)CC2` (some centres not stated), the INHIBITION was 10.1%.

Take `c1ccc(OCCN2CCC(c3nnc(-c4cccnc4)o3)CC2)cc1`: the INHIBITION is listed as 20.8%.

For `CCc1nc(NC2CCN(CC(=O)NC3CC3)CC2)c2cnn(C)c2n1`, the INHIBITION was 21.8%.

With `Cc1cc(OCC(=O)N2CCCC(c3nccs3)C2)no1` (configuration not stated), the INHIBITION is -19.6%.

In the case of `Cc1n[nH]c(C)c1NC(=O)CN1CCCC1c1noc(C(C)C)n1` (configuration not stated), the INHIBITION was 14.1%.

As to `CCOCCCNC(=O)C1(C)CCC(=O)N1c1ccccc1OC` (configuration not stated), the INHIBITION came out at 32.1%.

Turning to `Cc1cnc(N2CCC3(CC2)CN(c2ccsc2)C(=O)CO3)nc1`, the INHIBITION stood at 53.9%.

For the compound `COc1c(C)cnc(CN2CCOC(Cn3cncn3)C2)c1C` (configuration not stated), the INHIBITION is reported as 2.97%.

With `CCN(Cc1noc(CC(C)C)n1)Cc1ccccc1OCC(=O)O`, the INHIBITION is reported as 11.8%.

Take `Cc1nn(C)c(C)c1S(=O)(=O)N1CC[C@H]2O[C@@H](C)C[C@H]2C1`: the INHIBITION was determined as 17.4%.

In the case of `CCCNC(=O)Cn1nc(C(C)C)c2cnn(C(C)(C)C)c2c1=O`, the INHIBITION was determined as -7.35%.

Turning to `CC1CCC(O)(CSc2nnnn2C2CC2)CC1` (configuration not stated), the INHIBITION is reported as -44.2%.

For `CN(C)c1ccc(CNc2cncc(-n3cccn3)n2)cc1`, the INHIBITION amounted to 49.6%.

For the compound `CC(CNCc1ccc(Cl)c(Cl)c1)Oc1ccccn1` (configuration not stated), the INHIBITION was -41.8%.

In the case of `CCC(C)(CC(=O)OC)NCc1nc(C)no1` (configuration not stated), the INHIBITION worked out at -50.8%.

`COc1ccc(CNc2nc(C3CC3)nc3c(C)nn(C)c23)cc1`: the INHIBITION was found to be -26.1%.

As to `O=C1CCC2(CCN(Cc3cscn3)CC2)CN1C1CCC(O)CC1` (configuration not stated), the INHIBITION is given as -60.7%.

For `Cc1nc2c(c(N[C@@H](CO)C(N)=O)n1)Cc1ccccc1OC2`, the INHIBITION is -13.4%.

Consider `O=C(CC1CC1)N1CCC2(CC1)CN(c1ccsc1)C(=O)CO2`, for which the INHIBITION is 38.1%.

Turning to `Cc1cc(C(=O)NCc2cccs2)c2c(C3CCCN3)noc2n1` (configuration not stated), the INHIBITION turned out to be 29.2%.

On to `CC(C)c1nn(C)c(N2CCOCC2)c1CNCCC(=O)N(C)C`, for which the INHIBITION came to 24.95%.

Turning to `CC(=O)Nn1c(C)cc(CN2CCC(c3ccncc3)CC2)c1C`, the INHIBITION is recorded as 28%.

With `Cc1c(CN2CCc3nc4sccc4c(=O)n3CC2)cnn1C`, the INHIBITION is listed as -12.4%.

For the compound `CN(C)C(=O)N1Cc2nnn(C)c2C(COCC2CC2)C1` (configuration not stated), the INHIBITION was 41.8%.

The record behind these values is ChEMBL document CHEMBL4513216, “Probing the Open Global Health Chemical Diversity Library for Multistage-Active Starting Points for Next-Generation Antimalarials” (ACS Infect Dis, 2020).
